This is an account of results in PubChem BioAssay (NCATS).

Assay [1] addresses Cytochrome P450 3A4 (Homo sapiens) (UniProt P08684). Put plainly: qHTS Assay for Activators of Cytochrome P450 3A4 (AID 885). Further: nearly all actives have a fitted effect of over 65% in size. In a few lines:
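CYP3A4 activity: Luciferin-PPXE O-dealkylation, 25uM substrate, 200mM KPO4, RT throughout. Read-out is luciferase luminescence; higher values reflect activation.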
Background: In qHTS, concentration-response curves come from the screen itself.

A short description of assay [2]: Confirmation and Secondary Assay for Modulators of Hemoglobin Beta Chain Splicing at IVS2 705 locus (AID 930).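 Further: HeLa cells stably expressing the EGFP-705 splicing reporter; GFP fluorescence per well restored by corrected splicing of the IVS2-705 intron in EGFP; % of control where 0% means no effect.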 The gist of the method:
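Assay measures total GFP intensity per well in HeLa EGFP-705 cells after 2 days with compound; mis-splicing normally truncates EGFP, so fluorescence indicates corrected splicing.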

Assay [3] can be described thus: qHTS Assay for Lipid Storage Modulators (AID 1519; calls by dose curve; on activity change, negative = inhibition: on the % scale 0 is the no-effect control and ±100 the full control effect). The following applies: Drosophila S3 cells, BODIPY lipid droplet/cell ratio, laser cytometry, cells loaded with oleic acid; for activity change, negative = inhibition: at 57.5 µM (top of the series). In a few lines: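 Cells seeded at 5,000 per well were treated with compounds over a concentration series and loaded with oleic acid (400 uM, as added). Lipid droplet fluorescence (488 nm excitation, 500-530 nm channel) was read by laser-scanning cytometry and normalized to 20 uM Triacsin C.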

Assay [4] can be described thus: Confirmation and Secondary Assay for Modulators of Hemoglobin Beta Chain Splicing at IVS2 654 locus (AID 910).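 Further: HeLa cells stably carrying EGFP split by mutant beta-globin IVS2-654 intron; % of control where 0% means no effect.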 In a few lines:
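HeLa cells stably expressing EGFP interrupted by β-globin IVS2-654 intron, seeded overnight in Opti-MEM/2% FCS, then treated 2 days at 37 °C. Restored splicing read as total peak GFP intensity per well by laser scanning cytometry (488 nm excitation, 500–520 nm emission); 500 nM antisense PNA as control.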

Assay [5] concerns the target Cytochrome P450 3A4 (Homo sapiens) (UniProt P08684). Put plainly: qHTS Assay for Inhibitors and Substrates of Cytochrome P450 3A4 (AID 884). Further: nearly all actives have a fitted effect of over 50% in size. Further: potency means the concentration at half of the fitted maximal effect. On activity change, negative = inhibition: on the % scale 0 is the no-effect control and ±100 the full control effect. The gist of the method: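 Luminescent readout of luciferin produced by CYP3A4 (20 nM) dealkylation of Luciferin-PPXE, 25 uM (its KM). NADPH-driven reaction ran 60 min at RT after 10 min compound preincubation; data scaled to 57 uM ketoconazole as 100% inhibition.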

The mark [6] stands for this setting: measured here: cell count channel max response.
The mark [7] stands for this setting: measured here: lipid channel max response.

Results filed as inconclusive are left out. Calls of active or inactive are those of the source. Unless noted, the call rests on the fitted dose curve; in most records, active means well fitted curve in the direction sought with a large enough effect; inconclusive means small, poorly fitted or top-dose-only effect, or another doubt; inactive means no such curve, though single readings can be large; an effect the other way counts as inactive or inconclusive.

Cytochrome P450 3A4 (Homo sapiens), sequence (P08684 whole entry, looked up): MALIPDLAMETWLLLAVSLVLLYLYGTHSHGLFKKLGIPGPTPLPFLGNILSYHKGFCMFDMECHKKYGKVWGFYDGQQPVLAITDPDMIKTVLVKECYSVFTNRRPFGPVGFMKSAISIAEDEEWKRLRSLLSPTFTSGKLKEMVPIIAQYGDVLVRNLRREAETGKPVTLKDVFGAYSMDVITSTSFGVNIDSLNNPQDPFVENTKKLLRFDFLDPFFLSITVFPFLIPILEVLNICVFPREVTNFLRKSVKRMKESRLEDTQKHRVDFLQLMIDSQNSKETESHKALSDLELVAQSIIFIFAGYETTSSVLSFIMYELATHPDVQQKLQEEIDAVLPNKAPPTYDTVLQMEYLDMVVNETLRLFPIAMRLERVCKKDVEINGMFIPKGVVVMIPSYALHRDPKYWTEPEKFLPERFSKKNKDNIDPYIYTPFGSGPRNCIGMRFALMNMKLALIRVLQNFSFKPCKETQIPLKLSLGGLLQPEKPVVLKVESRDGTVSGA

As to `C=CCCCCCCCCCCC/C=C/C(O)COC(C)=O` (stereo not given), the Potency entry in assay [1] and in assay [2] was “inactive” in each case. Moreover, the activity change, negative = inhibition in assay [3] was 8.71% (inactive). Also, the values for the max response in assay [3] (setting [6]) and in assay [3] (setting [7]) were 8.46% and 19.5%, respectively.

As for `CC(=O)OC1CCC2(C)C3=C(CCC2C1(C)C)[C@]1(C)CCC(C(C)CCC=C(C)C)[C@]1(C)CC3` (stereo not given in full), the Potency result in assay [1] and in assay [2] was “inactive” in each case. Moreover, the activity change, negative = inhibition in assay [3] was -0.993% (inactive). Also, the max response in assay [3] (setting [6]) turned out to be 20.7%; in assay [3] (setting [7]), 23.4%.

For the compound `CC(=O)OCC1OC(Oc2cc(OC(C)=O)c3c(=O)cc(-c4ccc(OC(C)=O)cc4)oc3c2)[C@@H](OC(C)=O)C(OC(C)=O)C1OC(C)=O` (stereo not given in full), the Potency result in assay [1], in assay [4] and in assay [2] was “inactive” throughout. Besides, in assay [3], the activity change, negative = inhibition is -3.32% (inactive). Also, the values for the max response in assay [3] (setting [6]) and in assay [3] (setting [7]) were -1.21% and -5.92%, respectively.

On to `c1ccc2c(c1)CN1CCCC1=N2`, for which the Potency entry in assay [5] and in assay [2] was “inactive” in each case. Further, the activity change, negative = inhibition in assay [3] is 5.8% (inactive). Also, the values for the max response in assay [3] (setting [6]) and in assay [3] (setting [7]) were 4.77% and 11.2%, respectively.

For `CCCCC(=O)O[C@@]1(C(=O)CO)C(C)CC2C3CCC4=CC(=O)C=C[C@@]4(C)[C@]3(F)C(O)C[C@]21C` (stereo not given in full), the Potency entry in assay [1], in assay [4] and in assay [2] was “inactive” each time. The activity change, negative = inhibition in assay [3] is -6.08% (inactive). Moreover, the max response in assay [3] (setting [6]) is 9.88%; in assay [3] (setting [7]), 7.08%.

Regarding `O=c1c(O)cccc2cc(O)c(O)c(O)c12`, the Potency result in assay [1] and in assay [4] was “inactive” in each case. Further, in assay [3], the activity change, negative = inhibition was 9.52% (inactive). Moreover, the max response in assay [3] (setting [6]) amounted to 11.8%; in assay [3] (setting [7]), 24.4%.

Turning to `CC(=O)Oc1cc2c(c(C)c1OC(C)=O)CC=C1[C@]3(C)CC[C@]4(C)CC[C@@](C)(C(=O)O)CC4[C@]3(C)CC[C@]12C` (stereo not given in full), the Potency result in assay [1], in assay [4] and in assay [2] was “inactive” in each case. For the same compound, in assay [3], the activity change, negative = inhibition is -5.08% (inactive). Besides, the max response was -7.33% in assay [3] (setting [6]) and -12.4% in assay [3] (setting [7]).

Turning to `CC(=O)OC1CC(OC(C)=O)[C@]2(C)C(CC(O)[C@]3(C)C2CC[C@@]2(C)C(c4ccoc4)OC(=O)C4O[C@]432)C1(C)C` (stereo not given in full), the Potency in assay [5] is 2510 nM (active). Also, the Potency entry in assay [4] and in assay [2] was “inactive” each time. Further, in assay [3], the activity change, negative = inhibition is -15.6% (inactive). The max response in assay [3] (setting [6]) was -1.7%; in assay [3] (setting [7]), -11.8%.

As for `C=CCCCCCCCCCCCC(O)CC(O)COC(C)=O` (stereo not given), the Potency result in assay [4] and in assay [2] was “inactive” each time. The activity change, negative = inhibition in assay [3] was 12.3% (inactive). For the same compound, the max response in assay [3] (setting [6]) came out at 4.88%; in assay [3] (setting [7]), 15.5%.

Regarding `CC12CCCC(O)(C1)C1CC(C)(C)C1CC2` (stereo not given), the Potency result in assay [5], in assay [4] and in assay [2] was “inactive” each time. In assay [3], the activity change, negative = inhibition was 4.18% (inactive). The max response in assay [3] (setting [6]) was -0.674%; in assay [3] (setting [7]) it was 2.69%.

As for `CO[C@@]1(NC(=O)CSCC#N)C(=O)N2C(C(=O)O)=C(CSc3nnnn3C)CSC21` (stereo not given in full), the Potency entry in assay [5] and in assay [2] was “inactive” throughout. Besides, the activity change, negative = inhibition in assay [3] was 5.21% (inactive). Further, the max response in assay [3] (setting [6]) was 4.52%; in assay [3] (setting [7]) it was 12.5%.

Regarding `O=c1c(O)c(-c2ccccc2)oc2cc(O)ccc12`, the Potency entry in assay [1], in assay [4] and in assay [2] was “inactive” throughout. In assay [3], the activity change, negative = inhibition was 6.29% (inactive). Besides, the max response in assay [3] (setting [6]) was -1.89%; in assay [3] (setting [7]) it was 5.57%.

As to `CC(C)c1c(O)ccc2c1CCC1[C@@](C)(C=O)CCC[C@@]21C` (stereo not given in full), the Potency entry in assay [1], in assay [4] and in assay [2] was “inactive” in each case. Further, in assay [3], the activity change, negative = inhibition was -2.8% (inactive). In addition, the figures for the max response in assay [3] (setting [6]) and in assay [3] (setting [7]) were 1.05% and -0.0657%, respectively.

On to `O=C(/C=C(\O)c1ccccc1)c1ccccc1O`, for which the Potency result in assay [1] and in assay [2] was “inactive” in each case. For the same compound, the activity change, negative = inhibition in assay [3] is -15.7% (inactive). In addition, the max response in assay [3] (setting [6]) was -12.9%; in assay [3] (setting [7]), -24.5%.

With `CNC(CC(=O)O)C(=O)O` (stereo not given), the Potency entry in assay [5], in assay [4] and in assay [2] was “inactive” each time. In addition, in assay [3], the activity change, negative = inhibition was 0.835% (inactive). Further, the max response was found to be 10.8% in assay [3] (setting [6]) and 11.7% in assay [3] (setting [7]).

Turning to `NC(C(=O)NC1C(=O)N2C(C(=O)O)=C(Cl)CSC12)c1ccccc1` (stereo not given), the Potency result in assay [1], in assay [4] and in assay [2] was “inactive” each time. Besides, in assay [3], the activity change, negative = inhibition is 8.35% (inactive). Moreover, the max response came out at 18.8% in assay [3] (setting [6]) and 24.9% in assay [3] (setting [7]).

As for `COc1cc(O)c(C(=O)c2ccccc2)cc1O`, the Potency entry in assay [1], in assay [4] and in assay [2] was “inactive” in each case. In addition, in assay [3], the activity change, negative = inhibition was 2.59% (inactive). Also, the max response was 7.29% in assay [3] (setting [6]) and 11.7% in assay [3] (setting [7]).
